Screens from PubChem.
HPGD block: qHTS Assay for Inhibitors of HPGD (15-Hydroxyprostaglandin Dehydrogenase); 15-hydroxyprostaglandin dehydrogenase [NAD(+)] (Homo sapiens), P15428; purified HPGD, NADH fluorescence kinetic, PGE2 substrate; Potency, µM, actives largely listed as inhibitors; actives 4.3% (n = 150,000)
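NADH formation kinetics: reaction with 30 uM PGE2 and 1 mM NAD+ (final), 20 nM enzyme, Tris-HCl pH 8 with Tween 20, after 15 min compound preincubation at room temperature. Fluorescence change, last versus first of five reads.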
IMPase cell inh: qHTS Assay for Identifying the Cell-Membrane Permeable IMPase Inhibitors. 120,000 tested, under 10 active. Inositol monophosphatase 1 (Rattus norvegicus), P97697. AID 901, 2007. CHO-M1 cells, IP1 accumulation, HTRF TR-FRET ratio. inhibition (IP1 accumulation), % at 46.1 µM; active = well fitted curve in the direction sought with a large enough effect in the signal ratio, not every such curve was filed as active; inconclusive = small, poorly fitted or top-dose-only effect, or a change in a side signal; inactive = no such curve, though single readings can be large or run the other way; the % refers to the signal ratio;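 also: cells stimulated with carbachol in lithium chloride buffer; higher means more IMPase inhibition seen as more IP1 and lower FRET ratio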
Target sequence (P97697 whole entry, looked up): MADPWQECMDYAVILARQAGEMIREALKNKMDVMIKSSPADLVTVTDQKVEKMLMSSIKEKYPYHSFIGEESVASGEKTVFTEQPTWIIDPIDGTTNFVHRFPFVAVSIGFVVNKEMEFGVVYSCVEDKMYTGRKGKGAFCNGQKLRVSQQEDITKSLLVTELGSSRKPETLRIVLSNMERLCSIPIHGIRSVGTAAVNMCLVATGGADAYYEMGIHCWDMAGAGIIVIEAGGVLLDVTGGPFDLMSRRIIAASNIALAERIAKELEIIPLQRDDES
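The IP-One HTRF competitive assay in carbachol-stimulated CHO-M1 cells quantifies cellular IP1. Compounds spanned up to 46 uM final, and activity is expressed as AC50 from concentration-response fits of the ratio and donor data.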
ALDH1A1 inh: qHTS Assay for Inhibitors of Aldehyde Dehydrogenase 1 (ALDH1A1); Potency, µM (doses to about 75.3 µM), usual class: inhibitors; Aldehyde dehydrogenase 1A1 (Homo sapiens), P00352; Purified ALDH1A1, NADH fluorescence, propionaldehyde substrate; actives 7.3% (n = 220,000); AID 1030, 2008
Numbers stand for hits; . = inactive; ? = inconclusive; / = no result given; [ ] = remark or other dose. An excerpt weighted towards active compounds, which were near 9% of everything screened. Unless noted, calls follow the shape of the dose curve; as a rule, active = well fitted inhibition curve with a large enough effect (not every such curve was filed as active); inconclusive = small, poorly fitted or top-dose-only effect, or another doubt; inactive = no such curve, though single readings can be large or run the other way.

SMILES	HPGD block	IMPase cell inh	ALDH1A1 inh
Cc1ccc(CC(=O)Nc2nc3ccccc3[nH]2)cc1C	.	.	.
O=C(O)Cn1c2c(c3ccccc31)CCCC2	.	.	.
CN(C)S(=O)(=O)c1cccc(C(=O)C2=C3SC=C(c4ccccc4)N3CC2)c1	.	.	2µM
Fc1ccc(C(Nc2ccccc2Cl)c2nnc(-c3ccccc3Cl)o2)cc1 (stereo unspecified)	/	.	/
O=C(O)c1cc2ccccc2c(Cc2c(O)c(C(=O)O)cc3ccccc23)c1O	.	/	.[13.5 µM]
Cc1ccc(OCC(=O)NNC(=O)C(C)Sc2ncnc3sc(C)c(C)c23)cc1 (stereo unspecified)	31.6µM	.[1.84 µM]	?
Cc1ccc(C(=O)OCC(=O)c2c[nH]c3ccccc23)cc1S(=O)(=O)N1CCCCC1	.	/	.
Cc1cccc(NC(=S)NCC2CCCO2)c1 (stereo unspecified)	14µM	.	.
CCOC(=O)C(=CNc1ccc2c(c1)CCN2C(C)=O)C(=O)OCC	/	/	.
O=C(Nc1sc2c(c1C(=O)O)CCCCC2)c1ccco1	18µM	.	25µM
CCN1CCCC1CN(Cc1cc2ccc(C)cc2[nH]c1=O)C(=S)Nc1ccccc1OC (stereo unspecified)	.	/	.
Cc1cc(C)nc(N2CCC(C(=O)Nc3cccc(C(F)(F)F)c3)CC2)n1	.	.	?
CC(C)[C@H](NC(=O)c1ccccc1)C(=O)OCC(=O)c1ccc2c(c1)NC(=O)CO2	.	.	1.12µM
COCCNC(=O)CSc1nc2ccccc2c(=O)n1CCC(=O)NCCc1ccc(OC)c(OC)c1	/	/	14.1µM
CC(C1CC1)N(C(=O)NC1CCS(=O)(=O)C1)c1ccccc1 (stereo unspecified)	.	.	.
O=C1N/C(=C/c2cccn2-c2ccc(F)cc2)C(=O)N1Cc1ccccc1F	.	/	?
CCOc1ccc2nc(SCC(=O)N3CCN(C(=O)c4ccco4)CC3)sc2c1	.	.	?
Cc1ccc(C2CC(=O)n3nc(-c4cccc(C)c4)nc3S2)cc1 (stereo unspecified)	/	.	/
Clc1cccc(-c2ccc(/C=N/n3cnnc3)o2)c1	?	?	.
CC(C)(C)Cc1nnc(NS(=O)(=O)c2ccc(F)cc2)s1	?	.	?
COc1ccc(C(=O)NCC(=O)N/N=C/c2cn[nH]c2-c2ccccc2)cc1	/	/	.
CC1CCc2c(sc(N)c2C(N)=O)C1 (stereo unspecified)	?	.	13µM
Cc1ccc(-c2onc3ccc(Cl)cc23)cc1	.	/	.
N[C@@H](C(=O)O)c1cc(O)ccc1Cl	.	.	.
Cc1ccc(C(c2nnnn2Cc2ccccc2)N2CCN(Cc3ccccc3)CC2)cc1 (stereo unspecified)	.	.	22.4µM
SMILES	HPGD block	IMPase cell inh	ALDH1A1 inh
COc1ccc(-c2cc(C(F)(F)F)nc(SCC(=O)NCc3ccc(Cl)cc3)n2)cc1	/	.	/
CCC(C)(C)NC(=O)C(c1ccc(F)cc1)N(Cc1cccs1)C(=O)c1cnccn1 (stereo unspecified)	/	/	.
Cc1ccc(C(=O)NC(O)C(Cl)Cl)cc1 (stereo unspecified)	25.1µM	/	.
O=S(=O)(c1ccc(F)cc1)N1CCC2(CC1)OCCO2	/	/	.
Cc1sc2nc3n(c(=O)c2c1C)CCCS3	.	.	?
CCN1C(=O)N[C@@H](c2ccccc2)C1=O	.	.	.
COc1ccc(NC(=O)C(NC(=O)c2ccc(=O)[nH]c2)c2ccc(OC)cc2)cc1 (stereo unspecified)	.	.	.
COc1ccc(CC(=O)N2CCCC(C)C2)cc1 (stereo unspecified)	28µM	.	.
Cc1ccc(/C=C/C(=O)NCc2ccncc2)cc1	/	.	.
CC(C)c1cc(C(F)(F)F)nc(NNc2nc(C(C)C)cc(C(F)(F)F)n2)n1	.	/	.[13.5 µM]
Cc1cccc(NC(=O)C23CCC(C)(C2Br)C3(C)C)c1 (stereo unspecified)	.	.	.
N#C/C(=C\c1ccc(F)cc1)c1nc(-c2ccc(-c3ccccc3)cc2)cs1	/	.	/
COC(=O)/C(=C1/Oc2cc(C)oc(=O)c2S1)C(F)(F)F	7.9µM	.	.
CCS(=O)(=O)n1nc(-c2ccc(Cl)cc2)nc1SC	12.6µM	.	?
CC1CCN(C(=O)CSc2nc3ccccc3s2)CC1	14µM	.	?
CCc1nnc(SCc2ccc(OC)c(Br)c2)n1N	.	.	28µM
Oc1ccc(/C=N/NC(=S)NC2CC3CCC2C3)cc1 (stereo unspecified)	/	/	7.08µM
COc1cccc(NC(=O)c2cc(CN3C(=O)c4ccccc4C3=O)ccc2OC)c1	.	/	.
CC(=O)c1ccc(Sc2ccccc2)cc1	?	.	?
